# Source: PubChem BioAssay (National Center for Advancing Translational Sciences (NCATS))
# TDP1 cell noCPT = qHTS for Inhibitors of human tyrosyl-DNA phosphodiesterase 1 (TDP1): qHTS in cells in absence of CPT; Potency, µM (top dose mostly 46.2 µM), for inactives: at the highest dose activity change, negative = growth inhibition, actives largely listed as inhibitors; AID 686978, 2013; DT40 Tdp1-/- hTDP1 cells, no CPT, ATP luminescence, 48 h; hit rate 15% among 420,000; further: potency means the concentration at half of the fitted maximal effect; nearly all actives have a fitted effect of over 55% in size
#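 Compound effects on proliferation are scored in DT40 Tdp1-/-;hTDP1 cells in the absence of CPT. ATP levels (CellTiter-Glo luminescence) are recorded after a ≥48 hr, 37 °C incubation.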
# HT1080NT lethal = kills 2HG-producing HT-1080-NT fibrosarcoma cells. HT-1080-NT fibrosarcoma viability, CellTiter-Glo ATP luminescence, 48 h. Potency, µM (top dose mostly 46.1 µM), for inactives: at the highest dose activity, negative = less viability, hits mostly cytotoxic. hit rate 1.6% among 360,000;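 further: NT is the 2HG producing partner of a matched IDH1 knockdown line; potency means the concentration at half of the fitted maximal effect; 0% = DMSO-treated cells and -100% = media-only wells without cells; nearly all actives have a fitted effect of over 55% in size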
#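 HT-1080-NT; 750 cells/well; 5% FBS RPMI; 48 h compound, 37 degrees C; CellTiter-Glo luminescence; curve fitting and curve-class assignment.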
# DT40 TDP1 CPT = growth inhibition of DT40 Tdp1-/-;hTDP1 cells with camptothecin (screen for TDP1 inhibitors) | chicken DT40 Tdp1-/-;hTDP1 cells + 20 nM CPT, ATP luminescence, 48 h | Potency, µM (doses to about 46.2 µM), inactives show at the highest dose activity change, negative = growth inhibition, usual class: inhibitors | hit rate 12% among 420,000 | AID 686979; further: potency means the concentration at half of the fitted maximal effect; nearly all actives have a fitted effect of over 55% in size
#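 Chicken DT40 Tdp1-/- cells stably complemented with human TDP1 were seeded at 400 cells/well in medium containing 20 nM camptothecin, exposed to pin-transferred compounds, and grown at 37 °C for at least 48 hr. Viability was read as ATP luminescence.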
# IL-1B inflam inh = inflammasome signaling inhibition, IL-1 beta readout; hit rate 4.7% among 360,000; AID 743279; activity change, % at 57.5 µM; THP-1 LPS/ATP IL-1B secretion, AlphaLISA, 16 h; stronger effect = lower value; in the data active means activity change below about -50%; inconclusive means mostly about -30% to -49%
#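 THP-1 cells pretreated 1 hr with compounds (up to 57.5 uM final), then stimulated with LPS (250 ng/mL final) plus ATP (1.25 mM final); secreted IL-1B measured by AlphaLISA after 16 hr, decreased signal indicating inhibition.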
# ALOX12 inh = inhibitors of human 12S-lipoxygenase ALOX12 | P18054 | Potency, µM (series often up to 108 µM), for the others: at the highest dose activity change, negative = inhibition, hits mostly inhibitors | purified 12hLO, xylenol orange hydroperoxide absorbance | hit rate 1.1% among 580,000; further: potency means the concentration at half of the fitted maximal effect
# Target sequence (P18054 whole entry, looked up): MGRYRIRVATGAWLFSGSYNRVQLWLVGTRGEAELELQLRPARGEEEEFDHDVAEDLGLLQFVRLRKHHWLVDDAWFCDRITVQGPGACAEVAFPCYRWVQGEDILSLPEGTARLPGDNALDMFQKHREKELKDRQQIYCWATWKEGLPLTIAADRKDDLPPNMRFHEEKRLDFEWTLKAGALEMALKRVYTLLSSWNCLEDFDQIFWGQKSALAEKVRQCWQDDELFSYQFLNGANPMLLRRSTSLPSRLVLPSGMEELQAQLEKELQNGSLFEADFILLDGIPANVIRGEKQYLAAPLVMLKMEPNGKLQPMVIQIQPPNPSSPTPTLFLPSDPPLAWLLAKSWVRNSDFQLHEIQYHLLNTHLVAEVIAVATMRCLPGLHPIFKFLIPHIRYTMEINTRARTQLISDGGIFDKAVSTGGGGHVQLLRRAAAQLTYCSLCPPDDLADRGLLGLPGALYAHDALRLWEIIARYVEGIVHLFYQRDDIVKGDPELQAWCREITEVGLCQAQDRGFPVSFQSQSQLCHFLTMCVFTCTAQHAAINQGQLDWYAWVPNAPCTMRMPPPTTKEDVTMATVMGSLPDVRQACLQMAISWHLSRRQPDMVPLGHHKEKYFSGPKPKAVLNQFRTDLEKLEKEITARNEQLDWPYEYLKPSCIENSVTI
#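 Purified human 12hLO at 150 nM in 25 mM Hepes, 0.01% Triton X-100, pH 7.0, preincubated 15 min at room temperature with compound. Reaction started with 40 uM arachidonic acid, 30 min at room temperature. Hydroperoxide measured by Fe-xylenol orange, 573/405 nm absorbance ratio.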
# HT1080 IDH1KD tx = toxicity to HT-1080 IDH1 knockdown cells (counter line); HT-1080 IDH1 knockdown viability, ATP luminescence, 48 h; Potency, µM (titrated, usually from 46.1 µM), inactives show at the top dose activity, negative = toxicity, hits mostly cytotoxic; hit rate 2% among 360,000; AID 686971;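 further: potency means the concentration at half of the fitted maximal effect; 0% = DMSO wells and -100% = cell-free medium wells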
#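 HT-1080-IDH1KD cells (IDH1 knocked down), 750/well in RPMI with 5% FBS, treated with compound 48 h at 37 degrees C. Viability by CellTiter-Glo luminescence, normalised to DMSO and no-cell wells; concentration-response curves classed.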
# An asterisk follows results filed as active; i = inactive; u = inconclusive; x = not tested or not shown; [ ] = remark or other dose. This excerpt belongs to a sample that is enriched for hits. Unless noted, the call rests on the fitted dose curve; in most records, active means well fitted curve in the direction sought with a large enough effect; inconclusive means small, poorly fitted or top-dose-only effect, or another doubt; inactive means no such curve, though single readings can be large; an effect the other way counts as inactive or inconclusive. Unless noted, on the % scale 0 is the no-effect control and ±100 the full control effect.
SMILES,TDP1 cell noCPT,HT1080NT lethal,DT40 TDP1 CPT,IL-1B inflam inh,ALOX12 inh,HT1080 IDH1KD tx
O=C(c1ccc(-n2c(SCc3cccc(F)c3)nc3ccccc3c2=O)cc1)N1CCOCC1,u,-20%,u,-20,2%,-23%
COc1ccccc1N1CCN(c2ncccc2CNC(C)Cn2ccnc2)CC1 (configuration not stated),x,x,x,x,41%,x
Cc1cc(C)c(C(O)c2ncc(-c3ccccc3C)[nH]2)c(C)c1 (configuration not stated),-29%,u,-30%,-26,5%,-17%
Cc1ccc(C2=[N+]([O-])C(C)(C)C(c3ccc(C)cc3)=[N+]([O-])C2(C)C)cc1,x,x,x,x,-41%,x
Cc1n[nH]c(C)c1S(=O)(=O)N(CC(=O)Nc1ccc(C(F)(F)F)cc1)c1ccc(C(C)C)cc1,u,x,15µM*,x,u,x
COc1cccc(-c2nccc3c(=O)cc(N4CCOCC4)oc23)c1,x,x,x,x,45µM*,x
CCOc1cc(/C=C2/C(=N)N3C=CSC3=NC2=O)ccc1OCCCOc1ccccc1C,8.2µM*,u,10µM*,-2,18%,u
CN(CC(=O)Nc1ccccc1Cl)CC(=O)Nc1ccccc1[N+](=O)[O-],21µM*,-12%,u,17,0%,-19%
COc1cccc(-c2n[nH]c3c2CC(=O)N(Cc2ccccc2)C3)c1,x,x,x,x,9%[176 µM],x
Cc1ccc(CCNC(=O)C2CCN(S(=O)(=O)N3CCCCC3)CC2)cc1,-25%,5%,-4%,47,2%,10%
COc1ccc2c(C)c(CC(=O)Nc3ccc4c(c3)OCCO4)c(=O)oc2c1,x,x,x,x,-17%,x
N#C/C(=C\c1cccnc1)C(=O)NC1CCCCC1,23µM*,8%,u,-78*,10%,6%
CC(C)OCCCNC(=O)c1ccc(CSc2nc3cccnc3n2Cc2ccccc2)cc1,23µM*,x,u,x,-2%,x
NC(=S)N/N=C/c1cccc([N+](=O)[O-])c1,x,x,x,x,-11%,x
COc1ccccc1N1CCN(C(=O)c2cc(-c3ccc(Cl)cc3)on2)CC1,u,-6%,22µM*,0,-9%,-15%
Cc1ccc(SC2=C[C@@]3(O)CC[C@@H](O)[C@@](Sc4ccc(C)cc4)(C2=O)[C@H]3O)cc1,u,-27%,23µM*,-8,u,-22%
O=C1/C(=C/c2ccncc2)Oc2cc(OS(=O)(=O)c3ccccc3)ccc21,12µM*,u,u,181,0%,u
Clc1ccc(-c2cn(-c3ccccc3)c3[n+]2CCS3)cc1,6.5µM*,-12%,u,-51*,-2%,-11%
c1ccc(OCCCCn2cnc3ccccc32)cc1,18µM*,-5%,u,-20,i,u
O=C(Nc1cccc2ncccc12)c1ccc([N+](=O)[O-])o1,16µM*,16µM*,12µM*,-93*,18%,15µM*
Cc1ccccc1NC(=S)N(Cc1ccccc1)Cc1cccs1,2%,4%,-21%,50,-15%,0%
O=C(CSc1cnc2ccccc2n1)OCc1ccccc1,x,x,x,x,-7%,x
